From PubChem BioAssay (NCATS)
Records with an inconclusive call do not appear. The source made the active and inactive calls. The call rests on the fitted dose curve; in most records, active means well fitted curve in the direction sought with a large enough effect; inconclusive means small, poorly fitted or top-dose-only effect, or another doubt; inactive means no such curve, though single readings can be large; an effect the other way counts as inactive or inconclusive.

Key:
[1] = biological target: Cellular tumor antigen p53 (Homo sapiens) (UniProt P04637); experiment: Primary qHTS for small molecule compounds that upregulate eGFP-tagged delta133p53alpha (in N-terminal) cells. (AID 2060322); settings: NCI-H358 eGFP-delta133p53alpha fluorescence, 24 h; activation: stronger effect = higher value; further: nearly all actives have a fitted effect of over 75% in size; further: potency means the concentration at half of the fitted maximal effect;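 on activation: cells pre-induced with doxycycline then dosed without doxycycline; series mostly up to about 56 µM; 0% = DMSO vehicle and 100% = reference activator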
In short: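 NCI-H358 cells pre-induced 24 h with 10 ng/ml doxycycline for eGFP-delta133p53alpha, plated dox-free and exposed 24 h at 37C to titrated compounds. Fixed, Hoechst-stained; gated GFP peak intensity by laser scanning cytometry, normalized to DMSO (0%) and 57.5 uM 5-azacytidine (100%).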

[2] = biological target: Retinaldehyde dehydrogenase 3 (Homo sapiens) (UniProt P47895); experiment: qHTS for Inhibitors of the Aldehyde Dehydrogenase Family (ALDH1A3) Primary screen (AID 2061315); further: potency means the concentration at half of the fitted maximal effect
[3] = BET inhibitor-based combinations targeting novel dependencies in MECOM-rearranged (r) AML: SET-2 cell line (AID 2202231); settings: SET-2 AML cells viability, CellTiter-Glo luminescence, 48 h; viability: stronger effect = lower value, series mostly up to about 46 µM;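 further: plate controls were DMSO treated cells for no effect and wells without cells for full effect; nearly all actives have a fitted effect of over 35% in size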
In short: (§1)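 AML cell lines seeded at 500 cells/well, treated with 11-point dose curves for 48 h. Viability by CellTiter-Glo luminescence, normalised to DMSO and empty wells; activity expressed as AUC and per-cell-line Z-transformed AUC.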

[4] = BET inhibitor-based combinations targeting novel dependencies in MECOM-rearranged (r) AML: OCI-AML3 cell line (AID 2202232); settings: Potency: OCI-AML3 viability; further: nearly all actives have a fitted effect of over 35% in size; further: potency means the concentration at half of the fitted maximal effect;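 on viability (% of control): series mostly up to about 46 µM; plate controls were DMSO vehicle wells for no effect and wells without cells for full effect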
In short: as §1

[5] = BET inhibitor-based combinations targeting novel dependencies in MECOM-rearranged (r) AML: MV-4-11 cell line (AID 2202233); further: nearly all actives have a fitted effect of over 45% in size; further: potency means the concentration at half of the fitted maximal effect;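 on viability, % of control: plate controls were DMSO for no effect and blank wells for full effect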
In short: (§2)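 Cells at 500/well were exposed for 48 hr to MIPE v5.0 drugs as 11-point dose curves. Viability was read by CellTiter-Glo luminescence and normalized to DMSO and empty-well controls. Activity was expressed as AUC and per-cell-line Z-AUC.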

[6] = BET inhibitor-based combinations targeting novel dependencies in MECOM-rearranged (r) AML: HNT-34 cell line (AID 2202234); further: nearly all actives have a fitted effect of over 35% in size; further: potency means the concentration at half of the fitted maximal effect;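 on viability (% of control): plate controls were vehicle wells for no effect and cell-free wells for full effect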
In short: as §2

[7] = BET inhibitor-based combinations targeting novel dependencies in MECOM-rearranged (r) AML: UCSD-AML1 cell line (AID 2202235);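 further: series mostly up to about 46 µM; plate controls were DMSO vehicle wells for no effect and blank wells for full effect; nearly all actives have a fitted effect of over 40% in size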
In short: as §2

[8] = BET inhibitor-based combinations targeting novel dependencies in MECOM-rearranged (r) AML: AML-191 cell line (AID 2202236;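 further: plate controls were vehicle wells for no effect and wells without cells for full effect; nearly all actives have a fitted effect of over 35% in size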)
In short: as §1

[9] = BET inhibitor-based combinations targeting novel dependencies in MECOM-rearranged (r) AML: AML-194 cell line (AID 2202237;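 further: plate controls were vehicle wells for no effect and wells without cells for full effect; nearly all actives have a fitted effect of over 40% in size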)
In short: as §1

Sequence of Cellular tumor antigen p53 (Homo sapiens) (P04637 whole entry, looked up): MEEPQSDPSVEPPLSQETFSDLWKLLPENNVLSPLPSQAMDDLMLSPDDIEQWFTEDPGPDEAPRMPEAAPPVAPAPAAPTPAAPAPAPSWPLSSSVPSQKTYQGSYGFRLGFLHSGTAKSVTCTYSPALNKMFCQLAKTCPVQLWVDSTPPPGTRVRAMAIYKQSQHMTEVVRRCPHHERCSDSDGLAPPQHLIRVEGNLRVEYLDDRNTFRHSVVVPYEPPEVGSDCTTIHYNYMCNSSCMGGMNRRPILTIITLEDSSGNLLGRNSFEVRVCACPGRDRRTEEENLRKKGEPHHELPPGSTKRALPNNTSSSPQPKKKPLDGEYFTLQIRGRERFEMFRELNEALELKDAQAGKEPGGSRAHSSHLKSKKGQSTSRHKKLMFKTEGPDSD

With `COc1ccc(OC)c(-c2ccc(NC(=O)c3ccncc3F)cc2)c1` the activation [1] was -5.73% (inactive) and the Potency [2] was “inactive”.

In the case of `C=Cc1cc2oc(-c3ccc(O)c(F)c3)nc2cc1O`, the activation [1] is reported as -1% (inactive) and the Potency [2] is reported as “inactive”.

With `O=C(NN1CCCCC1)c1nn(-c2ccc(Cl)cc2Cl)c(-c2ccc(C#Cc3ccc(C(F)(F)F)cc3)s2)c1CNS(=O)(=O)N1CCCC1` the activation [1] was -21% (inactive) and the Potency [2] was “inactive”.

In the case of `O=C(O)c1cc2cccc([N+](=O)[O-])c2[nH]1`, the activation [1] is reported as 10.3% (inactive) and the Potency [2] is reported as “inactive”.

In the case of `CC1CCC2(C(=O)O)CCC3(C)C(=CCC4C5(C)CCC(O)C(C)(CO)C5CCC43C)C2C1(C)O` (centres undefined), the activation [1] is reported as -0.893% (inactive) and the Potency [2] is reported as “inactive”.

For `C/C=C/C=C/C(O)=C1\C(=O)[C@]2(C)C3C(C(=O)CC/C=C/C)=C(O)C4(C)C1[C@]1(C)O[C@@]4(O)[C@@]3(C)O[C@@]12O`, the activation [1] was 1.53% (inactive) and the Potency [2] was “inactive”.

In the case of `COc1ccc(OC)c(C2C(C#N)=C(N)Oc3n[nH]c(-c4ccc5ccccc5c4)c32)c1` (centres undefined), the activation [1] is reported as -0.333% (inactive) and the Potency [2] is reported as “inactive”.

With `O=c1cc(NCCCN[C@@H]2CCOc3c(Br)cc(Br)cc32)[nH]c2ccsc12` the activation [1] was 0.477% (inactive) and the Potency [2] was “inactive”.

In the case of `CCC/C=C/C=C/C1CC(O)C(O)C(=O)C1CO` (centres undefined), the activation [1] is reported as -17.6% (inactive) and the Potency [2] is reported as “inactive”.

With `Cc1c(CN(C)C(=O)/C=C/c2cnc3c(c2)CCC(=O)N3)oc2ccccc12` the activation [1] was 8.33% (inactive) and the Potency [2] was “inactive”.

For `CCC(Nc1ncnc2nc[nH]c12)c1nc2cccc(F)c2c(=O)n1-c1ccccc1` (centres undefined), the activation [1] was 4.46% (inactive) and the Potency [2] was “inactive”.

For `C/C=C/CCC1Cc2cc(O)c(CCCC)c(O)c2C(=O)O1` (centres undefined), the activation [1] was -16% (inactive) and the Potency [2] was “inactive”.

With `CC(/C=C/C=C(\C)C(=O)O[C@@H]1O[C@H](CO[C@@H]2O[C@H](CO)[C@@H](O)[C@H](O)[C@H]2O)[C@@H](O)[C@H](O)[C@H]1O)=C\C=C\C=C(C)\C=C\C=C(/C)C(=O)O[C@@H]1C[C@](O)(C(=O)O)C[C@@H](O)[C@H]1OC(=O)/C=C/c1ccc(O)c(O)c1` the activation [1] was 16% (inactive) and the Potency [2] was “inactive”.

For `CC(=O)Oc1cc2c(s1)CCN([C@H](C(=O)C1CC1)c1ccccc1F)C2`, the activation [1] was 0.477% (inactive) and the Potency [2] was “inactive”.

In the case of `CC(C)CC(=O)n1cc(C(N)=O)c(=O)cc1C(O)c1ccccc1` (centres undefined), the activation [1] is reported as -1.53% (inactive) and the Potency [2] is reported as “inactive”.

For `C/C=C(/COC(=O)/C(C)=C/C)C(=O)OC/C=C/c1ccc(OC)cc1`, the activation [1] was 0.893% (inactive) and the Potency [2] was “inactive”.

For `C[C@@H]1C[C@@H]2O[C@H]2/C=C\C=C\C(=O)Cc2c(Cl)c(O)cc(O)c2C(=O)O1`, the Potency [1] was 14800 nM (active) and the Potency [2] was “inactive”.

For `C/C(=C\CCC1(C)C2CCC(C2)C1(C)O)C(=O)O` (centres undefined), the activation [1] was -13.7% (inactive) and the Potency [2] was “inactive”.

For `CCCn1cnc2c(NCc3ccccc3)nc(N[C@H](CC)CO)nc21`, the activation [1] was 2.33% (inactive) and the Potency [2] was “inactive”.

In the case of `CC1=C2C[C@@]3(C)C(CCC[C@@H]3C)C(O)C2OC1=O` (some centres undefined), the activation [1] is reported as -15.3% (inactive) and the Potency [2] is reported as “inactive”.

For `COc1ccccc1NC(=O)Nc1ccc2ccccc2c1`, the activation [1] was -9% (inactive) and the Potency [2] was “inactive”.

In the case of `COc1cccc(OC)c1-c1cc(C(=O)N[C@@H](CC(C)C)C(=O)O)nn1-c1ccnc2cc(Cl)ccc12`, the activation [1] is reported as 15.8% (inactive) and the Potency [2] is reported as “inactive”.

In the case of `CC(C)=C/C=C\[C@H](C)[C@H]1CC[C@]2(C)C[C@@H]3C(C)=CC(=O)C3/C(CO)=C\C[C@@H]12` (some centres undefined), the activation [1] is reported as -9.92% (inactive) and the Potency [2] is reported as “inactive”.

For `COc1c(C(CC(C)C)OC(C)=O)ccc(Oc2c(O)cc(C)cc2/C=C/C(C)=O)c1C(=O)O` (centres undefined), the activation [1] was -25.2% (inactive) and the Potency [2] was “inactive”.

For `O=C(Cc1c(F)cccc1F)Nc1cc(OCc2ccc(Cl)cc2)ccn1`, the activation [1] was 15.7% (inactive) and the Potency [2] was “inactive”.

In the case of `COCCCNCC1COc2ccccc2O1` (centres undefined), the activation [1] is reported as -6.68% (inactive) and the Potency [2] is reported as “inactive”.

With `COC(=O)[C@H](c1ccccc1Cl)N1CCC2SC(=O)C=C2C1` (some centres undefined) the activation [1] was 16.3% (inactive) and the Potency [2] was “inactive”.

For `O=C(O)c1cc(O)c2cccc(O)c2c1O[C@@H]1O[C@H](CO)[C@@H](O)[C@H](O)[C@H]1O`, the activation [1] was -20.5% (inactive) and the Potency [2] was 6310 nM (active).

For `CC[C@H](C)/C=C(C)/C=C/C(=O)Cc1cc(O)c(C)c(O)c1C=O`, the activation [1] was 7.63% (inactive) and the Potency [2] was “inactive”.

With `CCC(C)/C=C(C)/C=C/C(=O)C1CCC(O)C(C)(O)C1=O` (centres undefined) the activation [1] was 14.5% (inactive) and the Potency [2] was “inactive”.

In the case of `CCCNCCc1ccc(NS(=O)(=O)c2ccc(OC(F)(F)F)cc2)cc1`, the activation [1] is reported as 6.68% (inactive) and the Potency [2] is reported as “inactive”.

With `O=C(O)c1cc(I)ccc1NC(=O)[C@H](Cc1ccccc1)NCc1ccccc1` the activation [1] was -19.7% (inactive) and the Potency [2] was “inactive”.

For `COCc1c(O)c(C(=O)O)c(C)c2c1OC(=O)c1c(C)cc(O)c(CO)c1O2`, the activation [1] was 0.893% (inactive) and the Potency [2] was “inactive”.

For `CCc1c[nH]c2ncnc(N3CC[C@](N)(CNC(=O)c4ccc(F)cc4F)C3)c12`, the activation [1] was 22.3% (inactive) and the Potency [2] was “inactive”.

For `CN(Cc1ccc(C(=O)O)cc1)c1ccc(OCc2c(-c3c(Cl)cccc3Cl)noc2C2CC2)nc1C(F)(F)F`, the activation [1] was -10.5% (inactive) and the Potency [2] was “inactive”.

With `C[C@@H]1CN(CC(=O)N2CC(C)(C)c3ncc(Cc4ccc(F)cc4)cc32)[C@@H](CN2CCOC[C@H]2C)CN1` the activation [1] was -14.4% (inactive) and the viability [3] was 86.9% (inactive).

With `O=C(NOCC(O)CO)c1cc(Br)c(F)c(F)c1Nc1ccc(I)cc1F` (centres undefined) the activation [1] was 6.51% (inactive), the viability [3] was 95.8% (inactive) and the Potency [4] was 16.6 nM (active). For the same compound, the Potency [5] was 209 nM (active) and the Potency [6] was 1050 nM (active).

In the case of `C[C@@H]1O[C@@H](O[C@@H]2\C=C/C=C\C=C/C=C\C[C@H](C)OC(=O)/C=C\[C@H]3O[C@@H]3C[C@H](O)C[C@]3(O)C[C@@H](O)[C@@H](C(=O)O)[C@H](C2)O3)[C@H](O)[C@H](N)[C@@H]1O`, the activation [1] is reported as 17.7% (inactive), the Potency [2] is reported as “inactive” and the viability [3] is reported as 112% (inactive). The Potency [4] was “inactive”, the Potency [5] was “inactive” and the Potency [6] was “inactive”. The Potency [7] was “inactive”, the Potency [8] was “inactive” and the Potency [9] was “inactive”.

For `Nc1ccn(C[C@@H](CO)OCP(=O)(O)O)c(=O)n1`, the activation [1] was -2.13% (inactive), the viability [3] was 113% (inactive) and the viability (% of control) [4] was 113% [at 8.46 µM] (inactive). The viability, % of control [5] was 126% [at 8.46 µM] (inactive), the viability (% of control) [6] was 82.3% [at 8.46 µM] (inactive) and the viability (% of control) [7] was 104% [at 8.46 µM] (inactive). For the same compound, the viability (% of control) [8] was 91.5% [at 8.46 µM] (inactive) and the viability (% of control) [9] was 105% [at 8.46 µM] (inactive).
